{"source": "PubChem BioAssay (NCATS)", "key": {"[1]": {"molecular_target": "Calcium and integrin-binding protein 1 (Homo sapiens) (UniProt Q99828)", "sequence (Q99828 whole entry, looked up)": "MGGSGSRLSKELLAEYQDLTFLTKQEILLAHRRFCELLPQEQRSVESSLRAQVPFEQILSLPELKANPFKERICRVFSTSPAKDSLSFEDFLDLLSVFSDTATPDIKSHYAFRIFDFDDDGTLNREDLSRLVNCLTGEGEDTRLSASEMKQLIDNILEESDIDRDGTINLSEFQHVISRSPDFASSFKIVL", "assay": "Primary qHTS for Identification of Calcium Integrin Binding Protein 1 (CIB1) Competitor (AID 1508620);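 also: GST tagged CIB1 binding a fluorescein labelled alphaIIb integrin peptide tracer; top concentration of the series differs between compounds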", "conditions": "CIB1-GST / FITC-alphaIIb peptide fluorescence polarization; series mostly up to 114 µM", "outline": "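CIB1-GST (1 uM final) and compound incubated 15 min at room temperature before adding FITC-alphaIIb peptide tracer (100 nM final). Competition for binding read by fluorescence polarization (ex 480, em 540) after another 15 min at room temperature.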"}, "[2]": {"assay": "Primary qHTS for inhibitors of nuclear receptor binding SET domain protein 2 (NSD2) in an isogenic RCH-ACV NSD2 p.E1099K mutant (9B) (AID 1645876); also: nearly all actives have a fitted effect of over 70% in size", "conditions": "RCH-ACV NSD2 E1099K (9B) viability, CellTiter-Glo, 72 h; series mostly up to 44.9 µM"}}, "note": "Results filed as inconclusive are left out. A call without a number means that no potency is given here. Values without a mark were called inactive. Active and inactive are the calls of the source. Calls follow the shape of the dose curve; as a rule, active = well fitted inhibition curve with a large enough effect; inconclusive = small, poorly fitted or top-dose-only effect; inactive = flat fitted curve, though single readings scatter."}
{"compound": "CC(C)CNCc1ccc(-c2ccccc2S(=O)(=O)N2CCCC2)cc1", "values": [{"measurement": "Potency", "setting": "[1]", "value": "inactive"}, {"measurement": "Potency", "setting": "[2]", "value": "inactive"}]}
{"compound": "CC(C)C1=CC2C(CC[C@]2(C)O)[C@](C)(O)CC1", "note": "(stereo partly specified)", "values": [{"measurement": "Potency", "setting": "[1]", "value": "inactive"}, {"measurement": "Potency", "setting": "[2]", "value": "inactive"}]}
{"compound": "CC1(C)CC[C@]2(C(=O)O[C@@H]3O[C@H](CO)[C@@H](O)[C@H](O)[C@H]3O)CC[C@]3(C)C(=CCC4[C@@]5(C)C[C@@H](O)[C@H](O)[C@@](C)(CO)C5CC[C@]43C)C2[C@@H]1O", "note": "(stereo partly specified)", "values": [{"measurement": "Potency", "setting": "[1]", "value": "inactive"}, {"measurement": "Potency", "setting": "[2]", "value": "inactive"}]}
{"compound": "O=S(=O)(c1ccc(S(=O)(=O)n2cnc3ccccc32)cc1)N1CCCCCC1", "values": [{"measurement": "Potency", "setting": "[1]", "value": "inactive"}, {"measurement": "Potency", "setting": "[2]", "value": "inactive"}]}
{"compound": "COc1c2c(c(C)c3c1C(=O)OC3)O[C@@]1(C)CCC3(C(C)(C)O)OC(=O)CC[C@]3(C)[C@H]1C2", "note": "(stereo partly specified)", "values": [{"measurement": "Potency", "setting": "[1]", "value": "inactive"}, {"measurement": "Potency", "setting": "[2]", "value": "inactive"}]}
{"compound": "C[C@@H]1O[C@@H](O[C@H]2[C@@H](OC(=O)[C@]34CCC(C)(C)CC3C3=CCC5[C@@]6(C)C[C@H](O)[C@H](O[C@@H]7O[C@H](C(=O)O)[C@@H](O)[C@H](O)[C@H]7O)[C@@](C)(C(=O)O)C6CC[C@@]5(C)[C@]3(C)CC4)OC[C@H](O)[C@@H]2O)[C@H](O)[C@H](O)[C@H]1O[C@@H]1OC[C@@H](O)[C@H](O)[C@H]1O", "note": "(stereo partly specified)", "values": [{"measurement": "Potency", "setting": "[1]", "value": "inactive"}, {"measurement": "activity change, negative = viability loss", "setting": "[2]", "value": "-12% [at 9.23 µM]"}]}
{"compound": "COc1c(C)c(OCC(O)C(C)(C)O)cc2c1COC2=O", "note": "(stereo unspecified)", "values": [{"measurement": "Potency", "setting": "[1]", "value": "inactive"}, {"measurement": "Potency", "setting": "[2]", "value": "inactive"}]}
{"compound": "C[C@@H]1CC[C@]2(C(=O)O[C@@H]3O[C@H](CO)[C@@H](O)[C@H](O)[C@H]3O)CC[C@]3(C)C(=CCC4[C@@]5(C)C[C@@H](O)[C@H](O)[C@@](C)(C(=O)O[C@H]6[C@H](O)C[C@@]7(C)C(CC[C@]8(C)C7CC=C7[C@H]9[C@](C(=O)O[C@@H]%10O[C@H](CO)[C@@H](O)[C@H](O)[C@H]%10O)(CC[C@@H](C)[C@@]9(C)O)CC[C@]78C)[C@@]6(CO)C(=O)O)C5CC[C@]43C)[C@@H]2[C@]1(C)O", "note": "(stereo partly specified)", "values": [{"measurement": "activity change, negative = inhibition", "setting": "[1]", "value": "3.8% [at 12.4 µM]"}, {"measurement": "outcome", "setting": "[2]", "value": "inactive [at 9.23 µM]"}]}
